High-throughput results (PubChem)
The entries come from a sample that favours hits as a whole.
U2OS ROS induce – ROS inducers in U2OS cancer cells, primary screen, cell-based, H2DCF-DA fluorescence; hit rate 2% among 46,000; U2OS ROS induction; ROS induction (% of piperlongumine), % at 10 µM; in the data active = ROS induction above about 79%, passing the limit was not always enough;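 also: 0% = DMSO vehicle median and 100% = reference compound median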
Starred values were filed as active, the others as inactive.

SMILES	U2OS ROS induce
CCOC(=O)c1cnc2cc(C(F)(F)F)ccc2c1N1CC(C)CC(C)C1 (stereo not given)	1
COC(=O)c1cc(CO)cc(O)c1C(=O)c1c(O)cccc1O	2
CCOC(=O)c1c(CN(CC)CC)oc2ccc(OC)cc12	37
Cc1noc(C)c1NC(=O)Nc1cccc2c1O[C@H](CN(C)Cc1ccc(Oc3ccccc3)cc1)[C@H](C)CN([C@@H](C)CO)C2=O	-4
COc1ccc(C)cc1N(CC(=O)Nc1ccccc1-c1ccccc1)S(C)(=O)=O	11
C[C@@H]1CN([C@H](C)CO)C(=O)Cc2cc(NC(=O)Cc3ccccc3)ccc2O[C@@H]1CN(C)S(=O)(=O)c1cn(C)cn1	-14
COc1ccccc1/C=C1\SC(=O)N(CC(=O)N2CCOCC2)C1=O	-6
CN1CCN(CC(=O)N2N=C(c3c(-c4ccccc4)c4cc(Cl)ccc4[nH]c3=O)CC2c2ccccc2)CC1 (stereo not given)	23
COc1cc2c(cc1OC)CN(C(=O)[C@@H]1[C@H]3C(=O)O[C@H](c4ccccc4)[C@H](c4ccccc4)N3[C@H](c3ccc(OCCO)cc3)[C@@]13C(=O)Nc1ccccc13)CC2	98*
CC(=O)O[C@H]1[C@H](Oc2ccccc2COC(=O)C2(O)C=CCCC2=O)O[C@H](COC(=O)C2(O)C=CCCC2=O)[C@@H](O)[C@@H]1O (stereo not given in full)	89*
Cc1ccc(S(=O)(=O)N2CCN(C(=O)CSc3nnc4sc5ccccc5n34)CC2)cc1	-2
CN(Cc1ccccc1)C(=O)c1noc2c1COc1ccccc1-2	-7
COC(=O)c1ccc(-c2ccco2)n1CC(=O)N1CCCC1	-12
COc1cc2c(cc1OC)CN(C(=O)[C@@H]1[C@H]3C(=O)O[C@H](c4ccccc4)[C@H](c4ccccc4)N3[C@H](c3ccc(O)cc3)[C@@]13C(=O)Nc1ccccc13)CC2	48
O=C(CCCCCCC(=O)Nc1ccccc1O)N/N=C/c1ccc(Br)o1	-4
CCOC(=O)c1cnc2c(C(F)(F)F)cccc2c1N1CCN(C)CC1	50
COc1ccc(C(=O)NC(=Nc2c(C)cccc2C)SC)cc1	10
CC(C)OC(=O)CCN1C(=O)/C(=C/c2ccccc2)SC1=S	36
COc1ccc2c(C)c(CC(C)O)c(=O)oc2c1 (stereo not given)	-9
CS(=O)(=O)N(CC(=O)NC1CCCCC1)c1ccc(Cl)cc1Cl	1
C[C@@H]1CCCCO[C@@H](CN(C)S(=O)(=O)c2cn(C)cn2)[C@@H](C)CN([C@H](C)CO)C(=O)c2cc(NC(=O)CCCN(C)C)ccc2O1	-20
O=C(NO)c1cccc(C(=O)N/N=C/c2ccc3c(c2)CCO3)c1	6
CCC(C)NC(=O)c1cnn2c(C(F)(F)F)cc(-c3ccccc3)nc12 (stereo not given)	129*
C[C@@H]1CCCCO[C@@H](CN(C)S(=O)(=O)c2ccccc2)[C@@H](C)CN([C@H](C)CO)C(=O)c2cc(NC(=O)Nc3ccc(C(F)(F)F)cc3)ccc2O1	183*
C[C@H](CO)N1C[C@H](C)[C@H](CN(C)Cc2ccc(Oc3ccccc3)cc2)Oc2c(NC(=O)Nc3ccccc3)cccc2C1=O	4
SMILES	U2OS ROS induce
CC(C)NC(=O)Nc1ccc2c(c1)C(=O)N([C@H](C)CO)C[C@H](C)[C@@H](CN(C)Cc1ccc(Oc3ccccc3)cc1)O2	11
c1ccc2sc(NC3=NCN(C4CCCCCC4)CN3)nc2c1	100*
COc1cccc(-c2cnc3c(c2)C(=O)N([C@H](C)CO)C[C@H](C)[C@H](CN(C)C(=O)NC2CCCCC2)O3)c1	13
C[C@@H]1CN([C@H](C)CO)C(=O)c2cccc(NC(=O)Nc3ccc(F)cc3)c2O[C@@H]1CN(C)Cc1ccc2c(c1)OCO2	-5
COC(=O)c1ccccc1NC(=O)CNC(=O)c1ccccc1	0
COc1cccc(S(=O)(=O)N(C)C[C@@H]2Oc3ncc(-c4cccc(F)c4)cc3C(=O)N([C@H](C)CO)C[C@@H]2C)c1	6
O=C(COc1ccc(I)cc1)Nc1cc(C(=O)O)cc(C(=O)O)c1	-18
O=C(CCCCCCC(=O)Nc1ccccc1O)N/N=C/c1ccc([N+](=O)[O-])s1	21
C[C@@H]1CN([C@H](C)CO)C(=O)c2cc(NC(=O)CCC(F)(F)F)ccc2O[C@H]1CN(C)Cc1ccc(-c2ccccc2)cc1	38
COC(=O)c1c(C)oc2ccc(N(C(C)=O)S(=O)(=O)c3ccc4ccccc4c3)cc12	58
C[C@@H]1CCCCO[C@@H](CN(C)C(=O)Nc2ccccc2)[C@@H](C)CN([C@H](C)CO)C(=O)c2cc(NS(=O)(=O)c3ccccc3)ccc2O1	2
Cc1noc(C)c1S(=O)(=O)Nc1cccc2c1O[C@H](CN(C)S(=O)(=O)c1ccc(Cl)cc1)[C@H](C)CN([C@@H](C)CO)C2=O	103*
CCCn1nnc(NC(=O)COc2ccc(C)cc2C)n1	-9
Cc1ccc(S(=O)(=O)N(C)C[C@H]2Oc3ccc(NC(=O)Nc4ccc(C(F)(F)F)cc4)cc3C(=O)N([C@@H](C)CO)C[C@H]2C)cc1	4
COc1cc(-c2oc3cc(O)cc(O)c3c(=O)c2O[C@@H]2O[C@H](CO)[C@@H](O)[C@H](O)[C@H]2O)ccc1O[C@@H]1O[C@H](CO)[C@@H](O)[C@H](O)[C@H]1O	-6
C[C@@H]1CN([C@H](C)CO)C(=O)Cc2cc(NC(=O)C3CCCCC3)ccc2O[C@H]1CN(C)CC1CC1	95*
Cc1ccc(C(=O)CSc2nc(C)nc3sc4c(c23)CCCC4)cc1	5
Cn1c(=O)c(Nc2ccccc2)c2c3c(cccc31)C(=O)c1ccccc1-2	51
O=C(CC(O)(CC(=O)OCc1ccc(O[C@@H]2O[C@H](CO)[C@@H](O)[C@H](O)[C@H]2O)cc1)C(=O)OCc1ccc(O[C@@H]2O[C@H](CO)[C@@H](O)[C@H](O)[C@H]2O)cc1)OCc1ccc(O[C@@H]2O[C@H](CO)[C@@H](O)[C@H](O)[C@H]2O)cc1	2
